Our source for the INHIBITION values is ChEMBL document CHEMBL4513216, “Probing the Open Global Health Chemical Diversity Library for Multistage-Active Starting Points for Next-Generation Antimalarials” (ACS Infect Dis, 2020).

Among all 69,000 compounds or so, about 8,600 (12%) showed an effect of 50% or more. This is one part of a sample in which strong results are shown more often than they occur.

For this assay, the system named is Plasmodium berghei. Put plainly: Screen against P. berghei liver stage (PbLuc), transformed with Luciferase, at 10uM. To be noted: tested at 10 uM. In kind it is functional, HepG2.
With `Cc1ccccc1CNC(=O)c1ccccc1-n1cnc(CN)c1`, the INHIBITION is reported as 33.7%. As to `Cc1ccnn1CC(=O)N(C)Cc1ccc(-n2cccn2)cc1`, the INHIBITION was found to be 21.8%. On to `CNC(=O)c1ccc(C(=O)N2CCCC(n3nc(C)cc3C)C2)cn1` (configuration not stated), for which the INHIBITION is -11.9%. For `Cc1sc2c(C3CCNCC3)nc(Nc3cccc(F)c3)n2c1C`, the INHIBITION came out at 54.6%. Regarding `CCC(CNC(=O)NC1CCN(C)CC1)Oc1ccccc1Cl` (configuration not stated), the INHIBITION is recorded as 89.6%. On to `O=C(NCCNc1ccc(C(F)(F)F)cn1)c1ccc(Cl)cc1F`, for which the INHIBITION stood at 29.4%. Next, `CC(=O)N1CCN(C(=O)CCn2c(C)nc3ccccc3c2=O)CC1`: 8.665%; `CCCn1ccnc1-c1nccn1CCC(N)=O`: 29.8%; `O=c1cc(N2CCNCC2)cnn1CCc1ccc(F)cc1`: 32.8%. Consider `Cc1nnc(N2C[C@H](Oc3ccccn3)[C@H]3OCCC[C@H]32)s1`, for which the INHIBITION came to -10.3%.

On to `O=C(c1ccncc1)N1CCCC(c2ncncc2-c2ccncc2)C1` (configuration not stated), for which the INHIBITION was 12.3%. The same measure for `Cc1cnc(C)c(N2CCC(c3nnc(CN(C)C)n3C3CC3)CC2)n1`: 77.8%; for `CCCc1nnc(NC(=O)NC(C)Cn2cccn2)s1` (configuration not stated): -45.6%.

Regarding `O=C(Cn1ccnc1)N1C[C@@H]2CC[C@H](Oc3ccc(Cl)cc3)[C@@H]2C1`, the INHIBITION is 56%. `O=C(NCCc1noc(C2CCCO2)n1)c1cn2ccsc2n1` (configuration not stated): the INHIBITION stood at 39.9%. `Cc1ccccc1N1CCN(c2cc(N(C)C)ncn2)C(C)C1` (configuration not stated): the INHIBITION turned out to be 67.4%. The same measure for `OCC1CCCN1c1cc(NCc2cccc3cccnc23)ncn1` (configuration not stated): -21.8%; for `CCCc1n[nH]c(C2CN(C(=O)CCCn3ccnc3)CCO2)n1` (configuration not stated): -18.9%; for `Cc1c(C2CCCN(C(=O)c3cccnc3)C2)n2c(nc1=O)CCC2` (configuration not stated): -73.1%. Next, `Cn1cc(CN2CCc3ccc(=O)n(CC4CC4)c3CC2)cn1`: 89.1%; `Cc1noc2ncnc(N(C)Cc3ccco3)c12`: 10.1%; `CN(C)S(=O)(=O)N1CC[C@]2(C[C@H](Oc3ncccc3F)CO2)C1`: 34.1%. On to `OC(CN1CCOCC1)c1ccc(Br)cc1` (configuration not stated), for which the INHIBITION is on record as 1.56%. Regarding `CC(C(=O)N1CCCN(Cc2cscn2)CC1)N1CCOCC1` (configuration not stated), the INHIBITION worked out at -4.3%. Next, `CCNC(=O)CCC(=O)NC1(c2cccc(C(F)(F)F)c2)CCC1`: 23.9%. On to `CC[C@H]1COCCN1C(=O)CCCn1nnc(-c2ccc(F)cc2)n1`, for which the INHIBITION came out at 35%. With `CCc1cnc(N)nc1NC(C)c1ccc(C)c(C)c1` (configuration not stated), the INHIBITION was 88.2%.

Consider `CC(C)c1csc(C(=O)N2CCCC(Cn3cc(CO)nn3)C2)n1` (configuration not stated), for which the INHIBITION was 40.3%.

For the compound `CC(C)(C)n1cc(C2=CCN(CCN3CCCCCC3)CC2)cn1`, the INHIBITION was 0.734%. The same measure for `O=C(CCn1ccnc1)N1CC[C@H](Oc2cccc(F)c2)[C@@H](O)CC1`: 7.3%; for `CCC(CO)N(Cc1cccc(-n2cccn2)c1)Cc1cccs1` (configuration not stated): 53.2%; for `O=C(c1n[nH]c2c1CN(C1CCOC1)CC2)N1CCCC1` (configuration not stated): 12.4%. Take `c1cnc(CC2COCCN(C3CCCCC3)C2)cn1` (configuration not stated): the INHIBITION is on record as 14%. Regarding `OCCNc1cc(-c2ccncc2)ncn1`, the INHIBITION was determined as 47.1%. The same measure for `CCN1CCN(C(=O)c2cc(-c3cccs3)cs2)CC1`: -15.5%.

Take `NC(=O)CN1CCCC(Cc2ccc(N)nn2)C1` (configuration not stated): the INHIBITION stood at 8.72%. For the compound `CCS(=O)(=O)NC[C@]12COC[C@H]1CN(Cc1cccnc1)C2`, the INHIBITION is given as 24.9%. Regarding `CNC(=O)c1ccc(CN(C(C)C)C(C)C)o1`, the INHIBITION is recorded as 47.9%. Take `Cc1ccc(S(=O)(=O)N2CCOCC2C(N)=O)c(F)c1` (configuration not stated): the INHIBITION is 27.4%. `CC(C)[C@H](N)C(=O)N1CCSc2ccccc2C1`: the INHIBITION is listed as -20.5%. `Cc1cccc(S(=O)(=O)N2CCC3(CC2)CC(N(C)C)CO3)c1` (configuration not stated): the INHIBITION amounted to 72%. `C[C@H]1CN(CC2CCOCC2)C[C@@]12CCN(Cc1cccnc1)C2=O`: the INHIBITION is 3.81%. Next, `Cc1cc(Cl)ccc1-n1ncc(C(=O)N(C)CCc2ccccn2)c1N`: 29.3%; `CC(C)C(C)N(Cc1cnc2ccccc2n1)Cc1ccco1` (configuration not stated): 47%; `O=C(NC1CCCc2nc(N3CCCCC3)ncc21)C1CCCC1` (configuration not stated): 40%. With `Cc1nc2n(n1)CC(NCc1csc(-c3ccsc3)n1)CC2` (configuration not stated), the INHIBITION was determined as 22.55%. Take `c1cncc(COC[C@H]2CC[C@H]3[C@H](CCN3Cc3cccs3)O2)c1`: the INHIBITION is given as 31.8%.

In the case of `CCOc1ccccc1CC(=O)N1C[C@H](C2CC2)[C@@H](N)C1`, the INHIBITION was 2.66%. Next, `CC(C(=O)NCc1ccc(N2CCCCCC2)nc1)n1cncn1` (configuration not stated): 31.2%; `CN(CCC#N)C(=O)C(C)(C)Oc1ccc(C(N)=O)cc1`: 25.3%. For the compound `Cc1cc(F)c(C(C(=O)O)N2CCN(Cc3ccccn3)CC2)cc1Cl` (configuration not stated), the INHIBITION is given as 66.6%. For the compound `CC(C)OC(=O)N1C[C@@H]2CC[C@H]1CN(C(=O)c1ccccn1)C2`, the INHIBITION is reported as -26.4%.
